# High-throughput results as filed in PubChem.
# 12-LOX inh: ALOX12 (human) lipoxygenase inhibition; P18054; purified 12hLO, xylenol orange hydroperoxide absorbance; Potency, µM (doses to about 108 µM), for the others: at the highest dose activity change, negative = inhibition, most hits filed as inhibitors; hit rate 1.1% among 580,000; also: potency is read from the fitted curve at half-maximal effect; % is scaled to controls: 0 for no effect and ±100 for the full control effect
# Target sequence (P18054 whole entry, looked up): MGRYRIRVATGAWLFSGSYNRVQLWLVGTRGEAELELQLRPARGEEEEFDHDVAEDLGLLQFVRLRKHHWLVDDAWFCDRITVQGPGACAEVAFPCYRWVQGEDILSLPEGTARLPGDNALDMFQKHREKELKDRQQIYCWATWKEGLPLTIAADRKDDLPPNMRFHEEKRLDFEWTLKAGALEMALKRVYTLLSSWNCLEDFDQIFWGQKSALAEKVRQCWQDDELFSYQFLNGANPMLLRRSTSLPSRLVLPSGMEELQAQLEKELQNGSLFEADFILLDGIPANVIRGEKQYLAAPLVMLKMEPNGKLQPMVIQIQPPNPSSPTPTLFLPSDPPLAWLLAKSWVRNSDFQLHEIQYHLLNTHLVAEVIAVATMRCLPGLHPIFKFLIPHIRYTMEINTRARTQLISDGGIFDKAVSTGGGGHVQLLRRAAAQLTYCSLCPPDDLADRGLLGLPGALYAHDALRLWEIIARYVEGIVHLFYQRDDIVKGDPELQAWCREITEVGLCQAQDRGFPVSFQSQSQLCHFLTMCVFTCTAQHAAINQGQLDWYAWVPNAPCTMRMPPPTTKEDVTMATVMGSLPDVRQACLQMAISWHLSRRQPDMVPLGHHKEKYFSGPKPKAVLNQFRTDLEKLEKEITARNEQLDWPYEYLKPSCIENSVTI
#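 Purified human 12hLO at 150 nM in 25 mM Hepes, 0.01% Triton X-100, pH 7.0, preincubated 15 min at room temperature with compound. Reaction started with 40 uM arachidonic acid, 30 min at room temperature. Hydroperoxide measured by Fe-xylenol orange, 573/405 nm absorbance ratio.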
# CCT chaperon mod: changes cytosolic chaperonin activity. hit rate 0.3% among 360,000. AID 651819. purified chaperonin ATPase assay, HTRF ADP detection, 30 min. activity change, % (concentration not given with the values), hits read low; in the data active = activity change below about -30%; also: % is scaled to controls: 0 for no effect and ±100 for the full control effect
#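 First, chaperonin was dispensed at 40 nM or 20 nM final depending on batch activity. Next, compounds were pinned at 76 uM and ATP added at 10 uM. After 30 min at 37 °C, ADP detection reagents ran 30 min at ambient temperature.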
# ASM inhibitor: blocks human secretory acid sphingomyelinase; P17405; Potency, µM (series often up to 57.5 µM), without a hit: top-dose activity change, negative = inhibition, usual class: inhibitors; placental ASM, HMU-PC fluorogenic substrate, 60 min; hit rate 0.006% among 340,000; also: potency is read from the fitted curve at half-maximal effect
#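 Fluorogenic HMU-PC substrate (9 uM final) is turned over by placental ASM in 60 min at 37 C after a 10 min compound preincubation. Reaction ended by alkaline stop (pH 10), with fluorescence read at 386/447 nm.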
# PINK1 expr mod: modulators of PINK1 expression. PINK1 immunofluorescence, high-content cytometry, 24 h. Potency, µM (titrated, usually from 76.6 µM), for inactives: at the highest dose activation (PINK1 increase), hits mostly activators. hit rate 0.2% among 410,000. AID 624263; active = well fitted activation curve with a large enough effect; inconclusive = small, poorly fitted or top-dose-only effect; cell line not stated here; also: potency is read from the fitted curve at half-maximal effect; % of control where 0% means no effect; nearly all actives have a fitted effect of over 65% in size
#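 PINK1 protein level read as immunofluorescence by microplate cytometer in a fixed, stained stable cell line after 24 h exposure to five compound concentrations, with CCCP as control.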
# p53 reactivator: re-activators of mutant p53; H1299 p53-A138V BP100-luciferase reporter, luminescence, 24 h; hit rate 0.063% among 320,000; Potency, µM (top dose mostly 92.2 µM), without a hit: at the highest dose activity change, positive = activation, usual class: activators; also: potency is read from the fitted curve at half-maximal effect; % of control where 0% means no effect; nearly all actives have a fitted effect of over 45% in size
#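 H1299 (p53-null), stable ts p53-A138V + BP100-Luc; 1000 cells/well, Opti-MEM/10% FBS; cpd 4 pt, 1:5; 24 h, 37 deg C, 5% CO2; detection reagent 10 min RT; luminescence.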
# Mm-Cpn inhibitor: inhibitors of Methanococcus maripaludis chaperonin TRiC (MmCpn) | purified Mm-Cpn ATPase, ADP Transcreener TR-FRET | Potency, µM (highest dose often 76.9 µM), without a hit: at the top dose activity, negative = inhibition, usual class: inhibitors | hit rate 0.031% among 330,000 | AID 504842; also: potency is read from the fitted curve at half-maximal effect; % is scaled to controls: 0 for no effect and ±100 for the full control effect; nearly all actives have a fitted effect of over 80% in size
#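 Measured: ADP formation by purified Mm-CPN. Conditions: 25 nM protein, 10 uM ATP, Tris pH 7.4 with Mg2+, K+ and DTT, 37°C for 30 min. Detection: Transcreener HTRF after 30 min at room temperature.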
# * = called active by the depositor; ? = inconclusive; · = not tested or not shown; ! = repeats disagree; [ ] = remark or other dose. Most compounds without a hit are left out; they make up all but 1.4% or so of the library. Unless noted, calls follow the shape of the dose curve; as a rule, active = well fitted curve in the direction sought with a large enough effect; inconclusive = small, poorly fitted or top-dose-only effect, or another doubt; inactive = no such curve, though single readings can be large; an effect the other way counts as inactive or inconclusive.
SMILES,12-LOX inh,CCT chaperon mod,ASM inhibitor,PINK1 expr mod,p53 reactivator,Mm-Cpn inhibitor
N#Cc1c(SCC(=O)Nc2nc3ccccc3s2)sc2c(O)cc(=O)[nH]c12,?,0,-15%,1%,?,-8%
O=C(CSC(=S)N1CCCC1)Nc1cc2c(cc1Br)OCCO2,-12%,-1,-1%,1%,11%,1%
COc1ccc(-n2c(=O)c(-c3cccs3)nc3cnc(Nc4ccccc4)nc32)cc1,?,·,·,4.5µM*,·,·
CC1=NC(=O)C(N=Nc2ccccc2)N1c1ccccc1 (configuration not stated),84%,-1,-14%,1%,?,1%
Cc1nc(Nc2nc(CSc3nc4ccccc4[nH]3)cc(=O)[nH]2)nc2ccccc12,3%,1,-6%,10%,?,-1%
O=C(O)C(c1c[nH]c2cc(Cl)ccc12)N1CCN(CCOc2ccc(Cl)cc2)CC1 (configuration not stated),35µM*,·,·,·,·,·
Cc1nn(-c2nc3ccccc3s2)c(N)c1-c1ccccc1,-2%[57.4 µM],-3,-2%,5%[38.3 µM],22µM*,2%
CCOC(=O)c1cc(-c2ccc(OC)cc2)nc2c1c(C)nn2CCC(N)=S,40µM*,-1,144%,0%,21%,1%
CCOC(=O)Nc1ccc(NS(=O)(=O)c2ccc(C)cc2Cl)cc1,32µM*,·,·,·,·,·
CCN1C(=O)/C(=C/c2c(C)nn(C)c2C)SC1=S,10µM*,1,-13%,14%[38.3 µM],-3%,4%
COc1ccc(NC(=O)c2cc(-c3ccc(C)o3)nc3ccccc23)c(OC)c1,?,-1,5%,5%,·,·
CC(=O)c1cc(Cc2csc(C(C)=O)c2)cs1,-4%,-3,8%,0%[38.3 µM],5%,0%
CC1CC(C)CN(C(=O)c2cc3ccccc3o2)C1 (configuration not stated),?,-1,2%,3%,?,2%
COc1cc(/C=C(/C#N)c2ccc(C(F)(F)F)cn2)ccc1O,8.9µM*,·,·,·,·,·
O=C1OCCCN1CCNC(=O)[C@@]12CNC[C@@H]1CN(Cc1ccccc1)C2,9%,·,·,·,·,·
O=C(O)C(c1c[nH]c2ccc(Cl)cc12)N1CCN(c2ccc(F)cc2)CC1 (configuration not stated),-7%,·,·,·,·,·
CC(C)c1nc2cc(NC(=O)c3n[nH]c(=O)c4ccccc34)ccc2o1,8%,·,·,·,·,·
CCC1S/C(=N/C(=O)NC2CCCCC2)NC1=O (configuration not stated),0%,2,1%,2%,?,-1%
COC(=O)/C=C1/N/C(=N\c2nc(C)cc(C)n2)N(c2ccccc2)C1=O,3%,1,1%,0%,-8%,1%
Cc1cccc(C)c1-n1nnnc1C1(C)CCC(=O)N1c1ccc(N2CCOCC2)cc1 (configuration not stated),11µM*,0,·,0%,·,·
COc1ccc(C(=O)NC(=S)NCc2ccccc2)cc1,0.71µM*,1,-4%,4%,18%,0%
CCc1cc(=O)oc2cc(OC(C)C(=O)N(C(C)C)C(C)C)ccc12 (configuration not stated),1%,·,·,·,·,·
COCCCNC(=O)c1nc(Cc2c[nH]c3ccccc23)no1,8%,·,·,·,·,·
Fc1cccc(NC(=S)NC2CCCCCCC2)c1,?,-1,-1%,16µM*,?,-2%
CN(C)/C=C1\C(=O)ON=C1c1ccccc1,-4%,-3,2%,1%,-2%,1%
SMILES,12-LOX inh,CCT chaperon mod,ASM inhibitor,PINK1 expr mod,p53 reactivator,Mm-Cpn inhibitor
C=CCn1cc(/C=C/c2cc[n+](C)cc2)c2ccccc21,?,-2,-8%,45µM*,·,1%
Cc1noc(C)c1CNCC1(COc2cnccn2)C[C@@H](O)[C@@H](O)C1 (some centres not stated),110%[176 µM],·,·,·,·,·
COC(=O)c1sc(S(=O)(=O)N2CCC(C(N)=O)CC2)c(C(=O)OC)c1C,2%,-33*,0%,-2%,-1%,0%
O=C(/C=C\c1ccc(-c2ccccc2)o1)c1ccccc1,?,-3,14%,13%,?,-3%
COc1cccc(NC(=O)CN(C)C(=O)CC2CCCC2)c1,-4%,-34*,8%,5%,·,·
Cc1ccc(Cl)c2c(C=O)c(C(C)(C)C)[nH]c12,-6%,·,·,·,·,·
